The test system of this assay is MDA-MB-468 breast. The experiment in a line: NCI-60 one-dose screen, 48 h (100 = growth as untreated, 0 = no growth, -100 = all killed). The settings on record: 10 µM unless noted.

Several values for one entry are separate records, joined by “and”; a condition that tells them apart may be missing. Equal values may be shown once. Compounds without any hit were thinned out: in the full panel of roughly 83,000, 20% have a hit.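 Method: cells in 96-well plates; compound added at one concentration; 48 h incubation; percent growth measured; values under 10 scored active.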 A number with no mark means an inactive call. Activity calls are given as the source filed them.

As for `O=C1N[C@@H]2[C@@H](O)[C@@H](O)[C@H](O)C[C@H]2c2cc3c(c(O)c21)OCO3`, the growth was -45.8% (active). For `CC1=C(CN(O)C(N)=O)C2=C(C)C3(CC3)[C@@](C)(O)C(=O)C2=C1`, the growth was -69.1% (active). To `C/C1=C/C(=O)O[C@@H]2C[C@@H](CC[C@H](C)/C=C\C=C\CC1)O[C@@](OCCc1ccccc1)([C@@H]1CSC(=O)N1)C2` belongs 12.2%.

`CCC(C)/C=C(C)/C=C/C(=O)c1c(O)c(-c2ccc(O)cc2)c[nH]c1=O` (centres undefined): the growth was 30.3%. To `O=[N+]([O-])c1ccc2cnn(CSP(=S)(c3ccccc3)c3ccccc3)c2c1` belongs 43.1%. Take `CC(=O)N1N=C(c2ccccc2)CC1c1sc(N(CCCl)CCCl)nc1Cl` (centres undefined): the growth was 92.6%.

In the case of `CC(=O)C(N)Cc1ccccc1` (centres undefined), the growth is 97%. Consider `CCCCCCCC[N+]12CN3CN(CN(C3)C1)C2`, for which the growth was 93.4%. To `CC(CC1CCCCC1)NCc1ccccc1` (centres undefined) belongs 102%. For the compound `O=P1(N(CCCl)CCCl)NCCCO1` (centres undefined), the growth is 108%. As for `O=C(NCCNC(=O)c1ccc([As](O)O)cc1)c1ccc([As](O)O)cc1`, the figure is 82.2%; as for `O=C1C=C(N2C3C4CCC(C4)C32)C(=O)C=C1c1ccccc1` (centres undefined), 16.9%. For `O=C(CCCC1CCCCC1)OCC(Cl)(Cl)Cl`, the growth was 113%. To `O=C(NC1=NCC[Se]1)c1ccccc1O` belongs 93.1%. For `Cc1cc(C)c(CBr)c(C)c1`, the growth is 98.9%.

In the case of `CC[C@H](C)[C@H](NC(=O)[C@H]1CCCCN1C)C(=O)N(C)[C@H](C[C@@H](OC(C)=O)c1cccc(C(=O)N[C@@H](Cc2ccccc2)C[C@H](C)C(=O)O)n1)C(C)C`, the growth was 31.2%. To `CCCCN(CCCC)P(=O)(Oc1ccccc1)Oc1ccccc1` belongs 39.2%; to `Oc1ccccc1OB(Oc1ccccc1O)N(CCCl)CCCl`, 84%.

Regarding `COc1cc(/C=C/[N+](=O)[O-])c([N+](=O)[O-])cc1OC`, the growth was -71.2% (active). As for `O=C/C=C/c1ccco1`, the figure is 106%. To `C/C(CC(C)(C)N1CC1)=N\NC(=O)Nc1cccc2ccccc12` belongs -2.46% (active). Consider `CCC(C)[C@H]1O[C@]2(C=C[C@@H]1C)C[C@@H]1C[C@@H](C/C=C(\C)[C@@H](OC3C[C@H](OC)C(O[C@H]4C[C@H](OC)[C@@H](O)[C@H](C)O4)[C@H](C)O3)[C@@H](C)/C=C/C=C3\CO[C@@H]4[C@H](O)C(C)=C[C@@H](C(=O)O1)[C@]34O)O2` (some centres undefined), for which the growth was -12.7% (active). To `CCCCCCCCCCOc1ccc(C(=O)Oc2ccc(CSP3(=O)OCC4OC(n5ccc(=O)[nH]c5=O)C(F)C4OP(=O)(O)OCC4OC(n5cnc6c(N)ncnc65)C(F)C4O3)cc2)cc1` (centres undefined) belongs 115%. As for `CCC1(CCSC#N)C(=O)NC(=O)NC1=O`, the figure is 107%; as for `C/C(=N/OC(=O)N(C)C)c1ccc(Cl)c(Cl)c1`, 120%; as for `CNC(=O)O/N=C(\SC)C(=O)N(C)C`, 116%. To `ClCCN(CCCl)c1ccc(/C=N\N=C\c2ccc(N(CCCl)CCCl)cc2)cc1` belongs 50%; to `CCOP(=O)(OCC)/C(C#N)=C/c1ccc(Br)cc1`, 101%; to `Clc1ccc(CSC(Cn2ccnc2)c2ccc(Cl)cc2Cl)cc1` (centres undefined), -2.39% (active).

In the case of `COc1cccc(/C=C/[N+](=O)[O-])c1`, the growth is 25.8%. As for `CN(C)P1(N(C)C)=NP(N(C)C)(N(C)C)=NP(N(C)C)(N(C)C)=N1`, the figure is 106%; as for `COC(=O)[C@@H](C)C[C@H](Cc1ccccc1)NC(=O)c1csc([C@@H](C[C@H](C(C)C)N(C)C(=O)[C@@H](NC(=O)[C@H]2CCCCN2C)c2ccc(F)cc2)OC(C)=O)n1`, 2.95% (active); as for `O=C(CC1(O)C(=O)Nc2ccc(F)cc21)c1ccc(C(=O)NCC2CCC3(CC2)OOC2(CCCCC2)OO3)cc1` (centres undefined), 47.6%. As for `CN=C(NN)NN`, the figure is 112%; as for `CC[C@@H]1[C@@H](C)O[C@@](O)([C@@H](C)[C@H](O)[C@H](C)[C@H]2OC(=O)/C=C/C=C/[C@H](C)[C@@H]([C@@H](C)[C@@H](O)[C@H](C)[C@@]3(O)C[C@@H](O[C@H]4C[C@@H](O)[C@H](O)C(C)O4)[C@H](CC)[C@@H](C)O3)OC(=O)/C=C/C=C/[C@@H]2C)C[C@H]1O[C@@H]1C[C@@H](O)[C@H](O)C(C)O1` (some centres undefined), -83.6% (active). As for `COC12CC3C4=CCOC5CC(=O)N6c7ccccc7C1(CCN2C4)C6C53` (centres undefined), the figure is 102%; as for `C[As](=O)(O)c1ccc(C(=O)O)cc1`, 99.8%.

Take `O=C(NCc1ccc([N+](=O)[O-])cc1)Nc1ccc(S(=O)(=O)F)cc1`: the growth was 40.4%. As to `CCOc1c(Cl)cc(CNC(C)C(O)c2ccccc2)cc1OC` (centres undefined), the growth was 32.5%. To `O=C(CI)Nc1ccc(Br)cc1` belongs 79.1%. Consider `NC(=Nc1ccccc1)N[N+](=O)[O-]`, for which the growth was 92.2%.

For the compound `CCOC(=O)[C@@H](C)C[C@H](Cc1ccccc1)NC(=O)c1csc([C@@H](C[C@H](C(C)C)N(C)C(=O)CNC(=O)[C@H]2CCCCN2C)OC(C)=O)n1`, the growth was 28%.

As for `O=S(=O)(c1ccc(Cl)cc1)C(Cl)(Cl)Cl`, the growth was -20.4% (active). To `CCOc1ccc(/C=C/[N+](=O)[O-])cc1` belongs 35.4%; to `Cc1ccc(S(=O)(=O)F)cc1C(=O)O`, 92.5%. To `CCOC(=O)C(NC(=O)C(Cc1ccc(N(CCCl)CCCl)cc1)NC(C)=O)C(C)C` (centres undefined) belongs 92.3%. On to `CC1=C(CCCOC(=O)CN)C2=C(C)C3(CC3)[C@@](C)(O)C(=O)C2=C1`, for which the growth was 20.2%. To `O=C(CCCN1CCC2(CC1)C(=O)NCN2c1ccccc1)c1ccc(F)cc1` belongs 103% and 32.6%; to `COc1ccc(/C=C\[N+](=O)[O-])cc1OC`, 53.6% and 11.6%. As for `O=C(O)CCCc1ccc(N(CCCl)CCCl)cc1`, the figure is 77.7%; as for `CC(/C=N/N=C(N)N)=N\N=C(N)N`, 88.7%; as for `CC(C)CCC1(CCO)C(=O)NC(=S)NC1=O`, 108%. To `CCOP(=O)(NC)OCC` belongs 94.2%.

`O=C(O)C(F)F`: the growth was 91.4%. As for `CO[C@@H]([CH2][Hg][S]C#N)[C@@H]([CH2][Hg][S]C#N)OC`, the figure is 98.3%; as for `COc1cc(/C=C(/C)[N+](=O)[O-])ccc1O`, -85.4% (active) and -90.3% (active); as for `C=CC[Se]C(=O)c1ccccc1OC(C)=O`, -16.6% (active).

Consider `Cc1ccc(C(=O)O[C@H](C(=O)O)[C@H](OC(=O)c2ccc(C)cc2)C(=O)O)cc1`, for which the growth is 103%. As for `O=c1c2ccccc2nc(-c2ccccc2Cl)n1-c1nnc(C(F)(F)F)s1`, the figure is 19.7%. To `CN(C)C(=O)Oc1ccccc1-c1ccccc1` belongs 99.7%; to `C[C@@H]1C[C@@]2(C)[C@@H](CC[C@@H]3[C@@H]2CC[C@]2(C)C(=O)CC[C@@H]32)CC1=O`, 95.4%.

For the compound `C/C(=C\c1ccn(-c2ccc(N)c(F)c2)n1)[C@@H]1C[C@@H]2O[C@]2(C)CCC[C@H](C)[C@H](O)[C@@H](C)C(=O)C(C)(C)[C@@H](O)CC(=O)O1`, the growth is 10.5%.

Take `CC1=C(CNO)C2=C(C)C3(CC3)[C@@](C)(O)C(=O)C2=C1`: the growth is -62.9% (active). As to `NC(=O)SCC(=O)Nc1ccc([As](=O)(O)O)cc1`, the growth was 87.2%.

With `CCOC(=O)/C(C#N)=C/c1ccc(N(CCCl)CCCl)cc1`, the growth is 64.2%.

Consider `CCn1c2ccccc2c2cc(C(=O)c3cccc4c3CCCN4)ccc21`, for which the growth was 96.4%. To `OCCCCCNC1CCCCC1` belongs 97.6%; to `C[C@]12CC[C@H]3[C@@H](C[C@@H]4N=C(c5ccc(O)cc5)S[C@@]45C[C@H](O)CC[C@]35C)[C@@H]1CC[C@@H]2O`, 81%. `COC(=O)[C@@H](C)C[C@H](Cc1ccccc1)NC(=O)c1csc([C@@H](C[C@H](C(C)C)N(C)C(=O)[C@@H](NC(=O)C23CC(NC(C)=O)(C2)C3)C2CC2)OC(C)=O)n1`: the growth is 3.05% (active). For `CC(=O)Oc1ccccc1C(=O)NCCC[Se]C#N`, the growth was 19%.

With `S=P(N1CCCCCC1)(N1CC1)N1CC1`, the growth is 105%. To `O=C(CC1(O)C(=O)Nc2ccccc21)c1ccc(C(=O)NCC2CCC3(CC2)OOC2(CCCCC2)OO3)cc1` (centres undefined) belongs 53.7%; to `C[C@]12CCc3sc(-c4cccc(F)c4)nc3C1=CC[C@@H]1[C@@H]2CC[C@]2(C)C(=O)CC[C@@H]12`, 29.2%. As for `COC(C(=O)[C@@H](O)[C@@H](C)O)[C@@H]1Cc2cc3cc(O[C@H]4C[C@@H](O[C@H]5C[C@@H](O)[C@H](O)C(C)O5)[C@H](O)C(C)O4)c(C)c(O)c3c(O)c2C(=O)[C@H]1O[C@H]1C[C@@H](O[C@H]2C[C@@H](O[C@H]3C[C@@H](O)[C@@H](O)C(C)O3)[C@@H](O)C(C)O2)[C@H](O)C(C)O1` (some centres undefined), the figure is -41.2% (active); as for `C[C@]12CCc3sc(Nc4ccc(F)cc4)nc3C1=CC[C@@H]1[C@@H]2CC[C@]2(C)C(=O)CC[C@@H]12`, 40.8%. As to `N#Cc1c(-n2c(Br)c(Br)c3cc(Br)ccc32)[nH]c2c(Br)cc(Br)cc12`, the growth is -16.3% (active). `CC(=O)O[C@H](C[C@H](C(C)C)N(C)C(=O)[C@@H](NC(=O)[C@H]1CCCN1C)C(C)C)c1nc(C(=O)N[C@@H](Cc2ccccc2)C[C@H](C)C(=O)O)c(C)s1`: the growth was 18.7%. To `CC(=O)[O][Hg][c]1ccccc1` belongs -83.8% (active); to `O=C(O)c1cc([N+](=O)[O-])cc([N+](=O)[O-])c1`, 103%.

The record behind these values is PubChem BioAssay (NCI).
